Sampled rows, rich in hits. Any-hit rate of the full collection: about 2.8%.
IDE cell inh – cellular human IDE inhibition; AID 434962; HEK cells, FAbetaB cleavage, fluorescence polarization; 320,000 compounds, 0.41% hits; inhibition, % at 5.59 µM; P14735;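 active means percent inhibition above the average of all tested compounds plus 3 SD, set per screening campaign, cut at about 16% in these data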;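 further: IDE supplied by intact live HEK cells; FP after avidin binding of uncleaved biotin substrate so inhibition keeps polarization high; 0% = DMSO wells and 100% = 60 µM reference IDE inhibitor Ii1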
SKKanGAS inh – blocks kanamycin growth of S. pyogenes SKKanGAS strain | 300,000 compounds, 1.3% hits | BacTiter-Glo, 6 h | inhibition, % at 7.5 µM | AID 1662;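 active means mean replicate score, as percent of positive control median, at least 50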;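 further: strain carries kanamycin resistance gene driven by streptokinase promoter and grows in 40 µg/ml kanamycin; loss of luminescence reflects streptokinase promoter inhibition or plain growth inhibition; 0% = median of DMSO wells and 100% = positive control at its reference dose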
PP1 inh – PP1-alpha (human) inhibition in PP5 counter-screen; purified PP1alpha, OMFP fluorescence; inhibition, % at 6.7 µM; 320,000 compounds, 0.9% hits;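 active means inhibition above the mean inhibition of all tested compounds plus 3 SD, computed separately for each screening campaign, cut at about 15% in these data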
PP5 primary – PP5 (human) phosphatase inhibition | P53041 | purified PP5c, OMFP substrate fluorescence | inhibition, % at 6.7 µM | 320,000 compounds, 0.18% hits | AID 1987;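 active means inhibition above the campaign's mean inhibition across all tested compounds plus 3 SD, cut at about 9.5% in these data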;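 further: 0% = DMSO only and 100% = 100 µM cantharidin control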
Target sequence (P53041 whole entry, looked up): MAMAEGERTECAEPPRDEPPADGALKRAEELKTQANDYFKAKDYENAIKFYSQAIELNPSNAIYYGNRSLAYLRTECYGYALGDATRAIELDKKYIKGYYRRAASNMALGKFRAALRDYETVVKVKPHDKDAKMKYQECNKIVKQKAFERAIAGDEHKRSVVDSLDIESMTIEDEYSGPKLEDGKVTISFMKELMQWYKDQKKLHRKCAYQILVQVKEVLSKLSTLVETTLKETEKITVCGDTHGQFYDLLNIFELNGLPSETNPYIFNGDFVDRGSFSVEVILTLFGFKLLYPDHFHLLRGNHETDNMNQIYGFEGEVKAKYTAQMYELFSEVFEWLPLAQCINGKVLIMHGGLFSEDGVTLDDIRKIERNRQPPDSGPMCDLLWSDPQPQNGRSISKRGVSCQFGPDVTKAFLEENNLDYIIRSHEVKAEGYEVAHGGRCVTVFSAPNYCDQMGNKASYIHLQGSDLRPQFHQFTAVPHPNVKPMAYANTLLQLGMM
Granule exo inh – blocks lytic granule exocytosis; inhibition, % at 10 µM; TALL-104 LAMP-1 surface exposure, flow cytometry; cells stimulated with thapsigargin and PMA; 360,000 compounds, 0.66% hits; AID 651702;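 active means inhibition above about 55%, limit read from the data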
IDE act – boosts human insulin-degrading enzyme activity in HEK cells; P14735; FAbeta-B cleavage, fluorescence polarization; 0% vehicle, 100% cell-free pure enzyme wells; activation, % at 5.96 µM; 340,000 compounds, 0.073% hits;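 active means activation above the mean of all tested compounds plus 3 SD, set per screening campaign, cut at about 17% in these data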
PP1 confirm – human PP1 phosphatase inhibition, confirmation; shares compounds with PP1 inh; purified PP1alpha, OMFP substrate fluorescence; inhibition, % at 6.7 µM; 1,900 compounds, 52% hits;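 active means mean PP1 inhibition above a set limit taken from the earlier primary screen, cut at about 15% in these data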
PP5 counter – counter-screen for PP1 inhibitors: human PP5 phosphatase inhibition | purified PP5c, OMFP fluorescence | inhibition, % at 6.7 µM | shares compounds with PP1 inh | AID 2360 | 1,900 compounds, 4% hits;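 active means mean PP5 inhibition over triplicate wells above about 9.5% taken from the earlier PP1 screen, limit read from the data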
* marks the source's active call; other numbers are inactive results; . = no result given.

SMILES	IDE cell inh	SKKanGAS inh	PP1 inh	PP5 primary	Granule exo inh	IDE act	PP1 confirm	PP5 counter
CCCCC(=O)NC(c1ccc(N(CC)CC)cc1)c1ccc2cccnc2c1O (stereo not given)	4.5	44.0	35.5*	4.1	17.0	-6.1	24.0*	-5.4
O=C(/C=C/c1ccccc1)NC(=S)NNC(=O)Cc1cccs1	2.9	78.9*	23.7*	-0.6	-1.3	2.6	17.3*	-4.5
O=C(O)c1cc(-c2ccccc2Cl)n(-c2cccc(Cl)c2)n1	2.5	3.6	18.3*	2.1	7.9	-1.8	10.8	-1.4
CSCCC(C)N1CCC(Oc2ccc(C(=O)NCc3ccccn3)cc2)CC1 (stereo not given)	.	.	.	.	-8.5	.	.	.
O=[N+]([O-])c1cc(Cl)cc(/C=N/NC(=S)Nc2ccc(S(=O)(=O)N3CCOCC3)cc2)c1O	2.5	93.8*	19.0*	3.1	6.7	-0.8	19.2*	-0.2
COCCn1c(CN2CCN(C(=O)c3ccco3)CC2)nc2c1c(=O)n(C)c(=O)n2C	-3.5	-12.6	1.4	-1.2	-0.8	5.9	.	.
Cc1ccc(NC(=O)CCC(=O)OCC(=O)c2ccc(-c3ccccc3)cc2)cc1	4.2	4.2	28.9*	-0.6	3.8	-5.7	21.3*	-2.8
COc1cnc(-c2ccccn2)nc1N(C)C	-4.7	-5.1	3.9	2.3	0.9	4.8	.	.
CCOC(=O)c1ccc(S(=O)(=O)Nc2cc(C(=O)O)ccc2Cl)cc1	1.5	6.7	-4.4	1.0	-1.5	2.4	.	.
O=C(Nc1ccc2oc(-c3ccncc3)nc2c1)c1ccc2c(c1)OCO2	8.6	5.6	29.5*	1.0	-1.4	-15.1	25.3*	0.8
Nc1ccc2nc(-c3cccc(-c4nc5ccc(N)cc5[nH]4)c3)[nH]c2c1	2.8	8.3	42.1*	2.6	4.0	0.1	-2.5	4.3
O=C(c1nnsc1S(=O)c1ccc(Cl)cc1)N1CCOCC1 (stereo not given)	.	36.0	.	.	43.0	-5.1	.	.
O=C1Nc2cc(C(=O)N3CCN(c4ccccc4F)CC3)ccc2NC1CSCc1ccccc1F (stereo not given)	8.3	9.4	18.5*	1.3	.	.	32.5*	1.0
COc1ccc(C(=O)NCCNc2nc3ccc(C)cc3cc2C#N)cc1OC	3.1	-9.9	3.1	1.6	1.0	-5.2	.	.
CN(C)CCNC(=O)C(c1ccccc1)c1ccccc1	-2.2	-8.1	-6.1	0.1	0.0	-0.5	.	.
O=C(NNc1nc2cc3c(cc2s1)OCCO3)c1ccc(F)cc1	-3.0	6.2	-3.7	0.2	13.0	-4.8	.	.
O=C1CCCc2oc3c(cc(NS(=O)(=O)c4ccc5c6c(cccc46)C(=O)N5)c4ccccc43)c21	10.4	53.7*	19.6*	3.6	0.5	2.5	10.9	4.6
CC(/C=C1\SC(=S)N(c2ccc(C(=O)O)cc2)C1=O)=C\c1ccccc1	4.0	115.7*	43.6*	1.1	-1.0	3.1	31.3*	-4.1
CCOc1ccc(S(=O)(=O)N2CCC(C(=O)NC3CC3)CC2)cc1Cl	0.2	0.8	0.2	1.0	1.7	1.4	.	.
Fc1ccccc1-c1nc2nc3ccccc3nc2n1CC1CCCO1 (stereo not given)	1.1	-12.1	-3.9	-0.5	4.0	-1.7	.	.
Cc1ccc(C(=O)N(CC(=O)NC2CCCC2)c2ccccc2F)s1	.	.	.	.	10.3	.	.	.
Cc1cc(-c2nnc3n2N=C(c2ccc(-c4ccccc4)cc2)CS3)n[nH]1	-0.8	47.0	34.3*	-0.2	21.5	-1.3	22.6*	-0.6
O=C(Nc1ncccn1)c1ccc(Cl)c([N+](=O)[O-])c1	3.0	2.3	1.5	-0.3	-4.0	3.2	.	.
O=S(=O)(c1cccs1)N1CCN(Cc2cccc(F)c2)CC1	0.8	0.3	27.1*	2.0	-4.2	5.5	0.5	0.5
Cc1cccc(C(=O)NC(C(=O)Nc2nc(-c3ccccn3)cs2)C(C)C)c1 (stereo not given)	1.2	91.4*	20.6*	1.8	-2.5	6.6	24.9*	-1.5
COc1ccccc1C1(O)C(=O)Nc2ccc(C)cc21 (stereo not given)	5.7	-4.3	-0.7	0.0	1.9	2.7	.	.

High-throughput results from PubChem.
